Test results published in PubChem BioAssay AID1251 (SRMLSC, 2008).
Hit rate of the full screen: of about 200,000 compounds, about 720 (0.36%) were called active. No stated cut-off is given here; in the data, active means inhibition above about 30%; inactive means the rest, inconclusive results apart. For the sample, actives were picked, then their nearest neighbours and some compounds at random.

Experiment: inhibitors of arbovirus infection in cells – cell-based, full library, 10K replicate subset, primary screen (AID 1251)
[1] = arbovirus infection cell-based antiviral screen, at 10 µM, stronger effect = higher value
[2] = arbovirus infection cell-based antiviral screen; at 10 µM; stronger effect = higher value
[3] = arbovirus infection cell-based antiviral screen; measured here: 10K subset replicate screen; at 10 µM; stronger effect = higher value

Compound: NC(=O)COc1ccc(NC(=O)c2ccccc2-c2ccccc2)cc1
- inhibition [1]: -1.27% (inactive)

Compound: CCn1c(SCC(=O)Nc2ccccc2F)nc2c(c1=O)SC(C)C2 (stereo unspecified)
- inhibition [1]: 13.7% (inactive)

Compound: COCCn1c(SCC(=O)Nc2cc(Cl)ccc2OC)nc2c(c1=O)SC(C)C2 (stereo unspecified)
- inhibition [2]: 31.7% (active)
- inhibition [3]: 23%

Compound: CC1Cc2nc(SCC(=O)Nc3ccccc3F)n(C)c(=O)c2S1 (stereo unspecified)
- inhibition [1]: 6.16% (inactive)

Compound: CC(=O)Nc1ccc(SCC(=O)Nc2ccccc2Oc2ccccc2)cc1
- inhibition [1]: -11.3% (inactive)

Compound: O=C(CSc1ccccc1)Nc1cc(Cl)ccc1Oc1ccccc1
- inhibition [1]: 31.3% (active)

Compound: COc1ccc(C)cc1NC(=O)CSc1ccc(Cl)cc1
- inhibition [1]: 3.07% (inactive)

Compound: C=Cn1c(C(=O)O)ccc1-c1ccc(OC)cc1
- inhibition [1]: -6.55% (inactive)

Compound: CCn1c(-c2cccnc2Cl)nc2cc(C)c(C)cc21
- inhibition [1]: 9.84% (inactive)

Compound: COc1ccc(-c2csc3ncnc(Oc4ccc5c(C)cc(=O)oc5c4)c23)cc1
- inhibition [1]: -19% (inactive)

Compound: CCn1cnc2scc(-c3ccc(C)c(C)c3)c2c1=O
- inhibition [1]: -10.7% (inactive)

Compound: Cc1cc(F)ccc1S(=O)(=O)Nc1ncnc2scc(-c3ccc(F)cc3)c12
- inhibition [1]: 34.8% (active)

Compound: Cc1cccc(C)c1NC(=O)Nc1ccccc1-n1ccnc1
- inhibition [1]: 0% (inactive)

Compound: CCN(/N=C/c1ccc(N(C)C)cc1)c1nc2ccccc2[nH]1
- inhibition [1]: -9.69% (inactive)

Compound: CCNC(=S)NNC(=O)C1CCN(Cc2ccccc2)CC1
- inhibition [1]: 0.25% (inactive)

Compound: CCN(CCO)C(=S)Nc1cc(C(=O)OC)ccc1C(=O)OC
- inhibition [1]: -0.56% (inactive)

Compound: CC(=O)Nc1ccc(Sc2ccccc2C(=O)N2CCCC2)cn1
- inhibition [1]: 12.2% (inactive)

Compound: CN(C)c1nc(-c2cccnc2)nc(-c2ccc(Cl)cc2)c1C#N
- inhibition [1]: -9.56% (inactive)

Compound: O=C(CCN1CCN(C/C=C/c2ccccc2)CC1)Nc1cccc(F)c1
- inhibition [1]: -4.37% (inactive)

Compound: CC/C(=N\NC(=S)NC(C)C)c1ccc(OC(F)F)cc1
- inhibition [1]: 1.93% (inactive)

Compound: CC(Nc1nc(N2CCCC2)nc2ccccc12)c1ccccc1 (stereo unspecified)
- inhibition [1]: -47.5% (inactive)

Compound: CC(=O)NC(CC(=O)O)c1ccc(F)cc1 (stereo unspecified)
- inhibition [1]: 4.26% (inactive)

Compound: Cc1ccc(C(CC(=O)O)Nc2nc(N3CCCCC3)nc(N3CCCCC3)n2)cc1 (stereo unspecified)
- inhibition [1]: 31.3% (active)

Compound: O=[N+]([O-])c1ccc2oc(-c3cccc(O)c3)nc2c1
- inhibition [1]: 0.35% (inactive)

Compound: COc1ccc(Nc2nc(NCc3ccco3)nc(N/N=C/c3ccccc3Cl)n2)cc1
- inhibition [1]: -9.8% (inactive)

Compound: CC1CCCC(NC(=O)c2cccc(N3CCCC3=O)c2)C1C (stereo unspecified)
- inhibition [1]: 15.1% (inactive)

Compound: O=C(Nc1ccc(-c2ccc3nncn3n2)cc1)C1CCCCC1
- inhibition [1]: 2.96% (inactive)

Compound: CC(CC(=O)O)C(=O)c1ccc(Cl)c([N+](=O)[O-])c1 (stereo unspecified)
- inhibition [1]: 5.76% (inactive)

Compound: CCO[C@@H]1OC(C(=O)N2CCOCC2)=C[C@H](C)[C@H]1CCCO
- inhibition [1]: 1.57% (inactive)

Compound: COc1ccc(C(=O)OCC(=O)NC(=O)CCSc2ccccc2)cc1
- inhibition [1]: -0.73% (inactive)

Compound: Cc1ccccc1Nc1scc(-c2ccc(Br)cc2)[n+]1-c1ccccc1C
- inhibition [1]: 15.8% (inactive)

Compound: O=C(CC1C(=O)NCCN1Cc1ccc(-c2ccccc2)cc1)NCC1CCOCC1 (stereo unspecified)
- inhibition [1]: 1.09% (inactive)

Compound: Cc1ccc(CNC(=O)Cn2c(=O)c3sccc3n(Cc3cccc([N+](=O)[O-])c3)c2=O)cc1
- inhibition [1]: -23.2% (inactive)

Compound: C/C(=N\NC(=O)c1ccc(NS(=O)(=O)c2cccs2)cc1)c1ccc2ccccc2c1
- inhibition [1]: -27.7% (inactive)

Compound: Cc1ccccc1CSc1nnc(-c2ccccc2)c(=O)[nH]1
- inhibition [1]: 1.96% (inactive)

Compound: O=c1[nH]c(SCc2ccccc2)nnc1-c1ccccc1
- inhibition [1]: 33.1% (active)

Compound: c1ccc(CSc2nnc(-c3ccco3)c(-c3ccco3)n2)cc1
- inhibition [1]: 13.1% (inactive)

Compound: O=C(Cn1cnc([N+](=O)[O-])n1)NCCc1ccccc1
- inhibition [1]: -2.73% (inactive)

Compound: CC(=O)Oc1ccccc1C(=O)Nc1ncc([N+](=O)[O-])s1
- inhibition [1]: 31.3% (active)

Compound: O=C(CCc1ccccc1)Nc1ncc([N+](=O)[O-])s1
- inhibition [1]: 14.4% (inactive)

Compound: O=C(Cc1c(F)cccc1Cl)Nc1ncc([N+](=O)[O-])s1
- inhibition [1]: 25.4% (inactive)

Compound: Cc1ccc(-c2csc(NC(=O)c3cccs3)n2)cc1
- inhibition [1]: 103% (active)

Compound: Cc1ccc(-c2csc(NNC(=O)c3ccccc3)n2)cc1
- inhibition [1]: -29.2% (inactive)

Compound: Cc1nc(-c2ccc(NC(=O)c3cccs3)cc2)cs1
- inhibition [1]: -9.57% (inactive)

Compound: COc1ccc(OC)c(-c2c(=O)n(OCc3ccccc3Br)c3ccccc3[n+]2[O-])c1
- inhibition [1]: 6.28% (inactive)

Compound: O=C(COC(=O)c1ccccc1)Nc1ccccc1Sc1ccccc1
- inhibition [1]: -1.75% (inactive)

Compound: O=c1[nH]c(CN2CCN(S(=O)(=O)c3ccc4c(c3)OCCO4)CC2)nc2sc3c(c12)CCCC3
- inhibition [1]: 11.3% (inactive)

Compound: CCCCOc1ccc(NC(=O)[C@@H]2CCCN2C(=O)C2CCN(S(=O)(=O)c3ccc(C)cc3)CC2)cc1
- inhibition [1]: -16.3% (inactive)

Compound: Cc1cc(C)c(C#N)c(N2CCC(C(N)=O)CC2)n1
- inhibition [1]: 2.87% (inactive)

Compound: CC(NC(=O)C(=O)NN=C1CCC(C(C)(C)C)CC1)c1ccccc1 (stereo unspecified)
- inhibition [1]: 1.88% (inactive)

Compound: Cc1sc2nc(CC(N)=O)[nH]c(=O)c2c1-c1ccccc1
- inhibition [1]: 3.01% (inactive)

Compound: Cc1ccsc1C1C(C#N)=C(N)OC2=C1C(=O)CC(C)C2 (stereo unspecified)
- inhibition [1]: -1.92% (inactive)

Compound: C=CCN1C(=O)C(O)(CC(=O)c2ccccn2)c2ccccc21 (stereo unspecified)
- inhibition [1]: -2.77% (inactive)

Compound: O=C(Nc1ccc(F)cc1)N1CCCC(c2nc3c(nnn3Cc3ccccc3Cl)c(=O)[nH]2)C1 (stereo unspecified)
- inhibition [1]: 12.4% (inactive)

Compound: Cc1ccc(NC(=O)N2CCC(c3nc4c(nnn4Cc4c(F)cccc4Cl)c(=O)[nH]3)CC2)cc1
- inhibition [1]: -3.45% (inactive)

Compound: Cc1ccc(C)c(Cn2nnc3c(=O)[nH]c(C(=O)Nc4ccc(F)cc4)nc32)c1
- inhibition [1]: 39.7% (active)

Compound: CSCCNCc1cn(-c2ccc(F)cc2F)nc1-c1ccccc1C
- inhibition [1]: -1.44% (inactive)

Compound: CCOC(=O)Cc1ncccc1C(=O)Nc1ccc(OC(F)(F)F)cc1
- inhibition [1]: 4.21% (inactive)

Compound: Cc1nn(Cc2ccc(Cl)cc2)c(Cl)c1/C=N/NC(=O)CNc1ccccc1F
- inhibition [1]: -16.6% (inactive)

Compound: CC(=O)Nc1ccc(NC(=S)NC(=O)c2ccc([N+](=O)[O-])c(C)c2)cc1
- inhibition [1]: -7.89% (inactive)

Compound: O=C(O)c1ccc2c(c1)C(=O)N(NC(=O)c1ccc(O)cc1)C2=O
- inhibition [1]: -2.03% (inactive)

Compound: CCC(=O)N1CCN=C1SCc1ccc(F)cc1
- inhibition [1]: -3.24% (inactive)

Compound: O=C(C1CC1)N1CCN=C1SCc1ccc(Cl)cc1
- inhibition [1]: 55.7% (active)

Compound: O=C(c1ccco1)N1CCN=C1SCc1cccc(Cl)c1
- inhibition [2]: 5.96% (inactive)
- inhibition [3]: 0.055%

Compound: C/C(=N\NC(=O)CCn1nc(C)cc1C)C(C)(C)C
- inhibition [1]: -5.42% (inactive)

Compound: CCCN(C(=O)CSc1nnnn1C)c1c(N)n(Cc2ccccc2)c(=O)[nH]c1=O
- inhibition [1]: 21.9% (inactive)

Compound: Brc1ccc(C2=CC(c3ccco3)n3ncnc3N2)cc1 (stereo unspecified)
- inhibition [1]: 12.4% (inactive)

Compound: COc1ccc(C2C=C(c3ccc(Br)cc3)Nc3nc(NS(C)(=O)=O)nn32)cc1 (stereo unspecified)
- inhibition [1]: 61.9% (active)

Compound: COc1ccc(C2=CC(c3cccc(OC)c3)n3nnnc3N2)cc1 (stereo unspecified)
- inhibition [1]: 11.1% (inactive)

Compound: CC1(C)CC(=O)CC2(C1)NCC(c1ccccc1Cl)c1c2[nH]c2ccccc12 (stereo unspecified)
- inhibition [1]: -27.8% (inactive)

Compound: COc1cccc(Nc2nnc(SCC(=O)N3CC(C)OC(C)C3)s2)c1 (stereo unspecified)
- inhibition [1]: 2.66% (inactive)

Compound: COc1cccc(NC(=O)Nc2nnc(N3CCCCC3C)s2)c1 (stereo unspecified)
- inhibition [2]: 37.5% (active)
- inhibition [3]: 24.8%

Compound: CCOC(=O)c1csc(NC(=O)Nc2cccc(OC)c2)n1
- inhibition [1]: 6.16% (inactive)

Compound: NC(N)=Nc1nc2ccc(Br)cc2c(=O)[nH]1
- inhibition [1]: -2.82% (inactive)

Compound: CCOc1ccc(C(=O)Nc2cccc(SC)c2)cc1
- inhibition [1]: 4.43% (inactive)

Compound: Cc1ccc(C2=C/C(=C\c3cccnc3)C(=O)O2)cc1
- inhibition [1]: -1.53% (inactive)

Compound: O=C(Nc1ccc2c(c1)CCC2)c1cccc(S(=O)(=O)Nc2ccccc2Cl)c1
- inhibition [1]: -3.02% (inactive)

Compound: C=CCn1c(SCC(=O)NCc2ccccc2)nnc1-c1cc(Br)ccc1O
- inhibition [1]: 8.76% (inactive)

Compound: Cn1nnnc1SCC(=O)Nc1nc2ccccc2s1
- inhibition [1]: 0.23% (inactive)

Compound: C=CCn1c(SCC(=O)Nc2nc3ccccc3s2)nnc1-c1ccccc1O
- inhibition [1]: 47.3% (active)

Compound: CCOc1cc(/C=C(/C#N)c2ccc(Cl)cc2)cc(Cl)c1OCC(=O)O
- inhibition [1]: 51.7% (active)

Compound: CCOc1c(Cl)cc(/C=N/O)cc1OC
- inhibition [1]: 11% (inactive)

Compound: CCOC(=O)CN/C=C(\C#N)c1ccc(F)cc1
- inhibition [1]: -0.71% (inactive)

Compound: S=c1[nH]nc(/C=C/c2ccccc2)o1
- inhibition [1]: -0.67% (inactive)

Compound: O=c1oc(/C=C/c2ccccc2)nc2ccccc12
- inhibition [1]: 44.9% (active)

Compound: CCn1c(/C=C/c2ccc([N+](=O)[O-])o2)nc2ccccc2c1=O
- inhibition [1]: -31.9% (inactive)

Compound: CC(C)(C)NC(=O)c1cccc(NC(=O)Cc2ccc(Br)cc2)c1
- inhibition [1]: 17.2% (inactive)

Compound: Cc1ccccc1NC(=S)N(CCCN1CCOCC1)Cc1cccs1
- inhibition [1]: 7.45% (inactive)

Compound: CCCc1cc(=O)[nH]c(SCc2ccc(C#N)cc2)n1
- inhibition [1]: 42% (active)

Compound: CCCc1cc(=O)[nH]c(SCC(=O)OCc2ccccc2)n1
- inhibition [1]: 0.37% (inactive)

Compound: CCCc1cc(=O)[nH]c(SCc2cc(=O)oc3c(C)c(C)ccc23)n1
- inhibition [1]: 5.14% (inactive)

Compound: CN1CCN(S(=O)(=O)c2cccc(C(=O)O)c2)CC1
- inhibition [1]: -0.22% (inactive)

Compound: CC(=O)n1cc([C@@H]2C=C(C(=O)N3CCN(Cc4ccc5c(c4)OCO5)CC3)O[C@H](OCc3ccc(CO)cc3)C2)c2ccccc21
- inhibition [1]: -8.36% (inactive)

Compound: COc1ccc(C)cc1NC(=O)c1ccc(-c2ccc(C(C)=O)cc2)o1
- inhibition [1]: -5.64% (inactive)

Compound: Cc1cccc(CSc2nnc(NC(=O)CSc3nnc(C)s3)s2)c1
- inhibition [1]: 31.4% (active)

Compound: Cc1cccc(NC(=O)CSc2nnc(NC(=O)CN3CCOCC3)s2)c1
- inhibition [1]: 4.51% (inactive)

Compound: Cc1nnc(SCC(=O)NCc2ccccc2)s1
- inhibition [2]: -3.33% (inactive)
- inhibition [3]: 3.33%
